FLuc modulator: inhibits or activates purified firefly luciferase, miR-21 counter-screen; purified FLuc, Km substrates, luminescence inhibition; Potency, µM (top dose mostly 57.5 µM), without a hit: top-dose activity change, negative = inhibition, usual class: inhibitors; 360,000 compounds, 6.9% hits;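 further: plate controls were vehicle for no effect and reference inhibitor for full effect; nearly all actives have a fitted effect of over 55% in size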
Target sequence (P08659 whole entry, looked up): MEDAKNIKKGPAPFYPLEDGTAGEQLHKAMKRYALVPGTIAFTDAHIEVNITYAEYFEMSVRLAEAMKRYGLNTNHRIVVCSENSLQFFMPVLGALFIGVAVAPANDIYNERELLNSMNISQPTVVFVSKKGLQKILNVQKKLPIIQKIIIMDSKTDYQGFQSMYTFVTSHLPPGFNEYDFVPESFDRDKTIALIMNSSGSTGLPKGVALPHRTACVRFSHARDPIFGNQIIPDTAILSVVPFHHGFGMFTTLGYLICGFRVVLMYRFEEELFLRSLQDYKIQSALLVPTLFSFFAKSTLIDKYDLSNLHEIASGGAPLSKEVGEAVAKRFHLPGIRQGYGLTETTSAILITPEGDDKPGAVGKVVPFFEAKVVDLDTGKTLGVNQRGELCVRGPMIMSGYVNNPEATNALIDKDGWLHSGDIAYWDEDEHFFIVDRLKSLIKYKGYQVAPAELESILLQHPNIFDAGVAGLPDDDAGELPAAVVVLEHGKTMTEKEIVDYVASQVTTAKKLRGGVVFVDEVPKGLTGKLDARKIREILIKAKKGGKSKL
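Purified P. pyralis luciferase (10nM final) with 10uM D-luciferin and 10uM ATP (Km levels) in 50mM Tris acetate pH 7.5, 10mM Mg acetate, 0.01% Tween-20, 0.05% BSA; qHTS 6-point titration, ~60 µM downward; luminescence read.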
NPC1 prom act: NPC1 promoter activation. Huh7 NPC1 promoter luciferase reporter, 24 h. Potency, µM (titrated, usually from 9.22 µM), without a hit: top-dose activation, most hits filed as activators. 320,000 compounds, 2.4% hits. AID 485313; further: % of control where 0% means no effect; nearly all actives have a fitted effect of over 60% in size
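NPC1 promoter–luciferase Huh7 cells; 24 h compound; luminescence.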
Rab9 prom act: Rab9 promoter activation. Huh7 Rab9 promoter-luciferase reporter, luminescence, 24 h. Potency, µM (top dose mostly 9.22 µM), inactives show top-dose activation, negative = inhibition, actives largely listed as activators. 320,000 compounds, 2.8% hits; further: % of control where 0% means no effect; nearly all actives have a fitted effect of over 60% in size
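Rab9 promoter-driven luciferase in stably transfected Huh7 cells; 1500 cells/well rested 2 h, exposed to compound in DMSO for 24 h at 37 °C, 5% CO2. Luminescence read 10 min after adding luciferase reagent at ambient temperature.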
Luc counter: blocks Kinase-Glo luciferase, a counter-screen artifact; Q27757; Kinase-Glo luciferase, ATP luminescence, 8 min; Potency, µM (series often up to 38.3 µM), inactives show at the highest dose activity change, negative = inhibition, usual class: inhibitors; 200,000 compounds, 0.28% hits; AID 1379; further: on the % scale 0 is the no-effect control and ±100 the full control effect; nearly all actives have a fitted effect of over 60% in size
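Light output from Kinase-Glo luciferase with luciferin and 10 uM ATP in 50 mM imidazole pH 7.2, KCl, MgCl2, Tween 20, BSA; compound pin-delivered, 8-min ambient incubation, then luminescence read.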
SMN2 splice up: enhancers of SMN2 splice variant expression; HEK293 SMN2-luciferase splicing reporter, luminescence, 30-36 h; Potency, µM (top dose mostly 46.1 µM), without a hit: top-dose activity change, positive = activation, actives largely listed as activators; 210,000 compounds, 2.8% hits; further: % of control where 0% means no effect; nearly all actives have a fitted effect of over 55% in size
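qHTS luciferase splicing reporter: luminescence rises when SMN2 exon 7 is included in transfected HEK293 cells. Compound exposure lasted 30-36 h at 37C, with 4.5 mM final sodium butyrate as control, followed by a ONE-Glo read.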
Active calls of the source: *; ? = inconclusive; . = not tested or not shown; [ ] = remark or other dose. A selection: hits, their analogues and other compounds. The true share with any hit is near 7.3%. The call rests on the fitted dose curve; in most records, active means well fitted curve in the direction sought with a large enough effect; inconclusive means small, poorly fitted or top-dose-only effect, or another doubt; inactive means no such curve, though single readings can be large; an effect the other way counts as inactive or inconclusive. Potency means the concentration at half of the fitted maximal effect.

SMILES	FLuc modulator	NPC1 prom act	Rab9 prom act	Luc counter	SMN2 splice up
Cc1ccc(NC(=O)C(=O)c2c[nH]c3ccccc23)cc1	1.5µM*	0.63µM*	0.79µM*	.	.
Cc1cccc(NC(=O)c2ccc(N3CCCCC3)c([N+](=O)[O-])c2)n1	4.8µM*	2.8µM*	2µM*	-9%	6.3µM*
O=C(CCN1C(=O)/C(=C/C=C/c2ccccc2)SC1=S)Nc1nc2ccccc2s1	?	-1%	-2%	3%	2%
Cc1ccc(COc2ccc(/C=N/O)cc2)cc1	5.4µM*	?	1.3µM*	-5%	10µM*
CC(C)C(=O)Nc1cccc(-c2nc3ccccc3o2)c1	-13%	-1%	3%	1%	15%
Clc1ccc(-n2nnc(-c3cccnc3Cl)n2)cc1Cl	1.3µM*	1µM*	1.1µM*	.	.
Cc1[nH]c2ccccc2c1C(=O)COc1ccccc1F	21µM*	16%	22%	-1%	.
O=c1c2c(nc3cc(-c4ccccc4)[nH]n13)CCS2	9.5µM*	4µM*	2.8µM*	-17%	?
Fc1cccc2sc(N3CCOCC3)nc12	?	13%	21%	-3%	?
COc1cccc(NC(=O)CSc2nccn2Cc2ccc3c(c2)OCO3)c1	-11%	.	.	.	.
CCOC(=O)c1c(C)oc2nc(C)nc(N3CCN(c4cc(Cl)ccc4C)CC3)c12	-1%	.	.	.	.
CCn1c(-c2ccccc2)csc1=Nc1ccc(S(=O)(=O)O)cc1	3.8µM*	?	?	5%	-18%
C[C@H]1C[C@@H]2[C@@H]([C@@H](O)C[C@@]3(C)[C@H]2CC[C@]3(O)C(=O)CO)[C@@]2(C)C=CC(=O)C=C12	.	.	.	-4%[17.1 µM]	8%[20.6 µM]
Cc1cc(C(=O)Nc2ccc3c(c2)OCCO3)ccc1[N+](=O)[O-]	0.76µM*	0.71µM*	?	.	.
CCOC(=O)c1ccc(-c2ccc(/C=N/NC(=O)CN(c3ccccc3Cl)S(C)(=O)=O)o2)cc1	?	?	?	-1%	11µM*
CN(C)c1ccc(/C=C/C(=O)c2cccc(Br)c2)cc1	3µM*	23%	26%	-7%	-1%
CCOc1ccc(-c2cc(N3C(=O)Nc4ccccc4N3O)on2)cc1	2.4µM*	15%	16%	-1%	16%
Cc1ccc(NC(=O)CSc2nc3ccc(Br)cc3[nH]2)c(C)c1	-13%	.	.	.	8%
Cc1cc(Cl)ccc1Nc1ncnc2onc(C)c12	1%	.	.	.	.
COc1ccc(Nc2cc(C(=O)NCCCN3CCOCC3)c3ccccc3n2)cc1	?	-2%	-1%	.	.
O=C(Nc1ccc2nc(SCC(=O)N3CCCC3)sc2c1)c1ccccc1F	24µM*	.	.	.	.
CCCN(CCC)S(=O)(=O)c1cccc(C(=O)Nc2ccc3c(c2)OCO3)c1	-11%	-1%	-4%	4%	-9%
CCOC(=O)c1c(NC(=O)c2cc3nc(-c4ccccc4)cc(C(F)(F)F)n3n2)sc2c1CCC(C)C2 (centres undefined)	-2%	.	.	.	.
Cc1cccc(NC(=O)N2CCc3c(sc4c3CCCC4)C2c2ccc(F)cc2)c1 (centres undefined)	-1%	.	.	.	.
COc1ccc2cc(C(N)=O)c(=Nc3ccccc3)oc2c1	0%	3.5µM*	1.6µM*	5%	-13%
SMILES	FLuc modulator	NPC1 prom act	Rab9 prom act	Luc counter	SMN2 splice up
O=C(CNc1ccc(F)cc1Cl)Nc1cccc(S(=O)(=O)N2CCCCC2)c1	11µM*	-5%	-3%	.	.
C(=C\c1nccc2c1[nH]c1ccccc12)/c1ccccc1	7.6µM*	?	?	.	.
COC(=O)N/N=C\c1ccc(OC/C=C/c2ccccc2)c(OC)c1	-2%	-1%	1%	.	.
CS(=O)(=O)N1CCN(c2ccc(NC(=S)NC(=O)c3cccs3)cc2)CC1	-2%	3%	-8%	0%	.
COc1ccc(Br)cc1CNC(=O)CCSCc1ccc(C)cc1	-17%	.	.	.	.
Cn1c2ccccc2c(=O)c2ccc(-c3ccc4c(c3)OCO4)cc21	3µM*	1.3µM*	1.1µM*	.	.
COc1ccc(NC(=O)Nc2nnc(SCC(=O)Nc3cccc(C)c3C)s2)cc1	0.6µM*	.	.	.	.
Cc1ccc2c(c1)COc1c3ccc(C(=O)N[C@@H](C)CO)cc3nn1-2	3.4µM*	1.6µM*	2.2µM*	.	.
COCCn1c(C)cc(C2=NNC(=Nc3ccc(Cl)cc3Cl)SC2)c1C	?	1%	3%	-7%	-31%
Cc1cc(-c2cc(C)c(O)c(C(C)(C)C)c2)cc(C(C)(C)C)c1O	.	.	.	1%[7.66 µM]	-9%[9.22 µM]
O=C(N/N=C/c1c[nH]c2ccccc12)c1ccc(Br)cc1	6.7µM*	26%	?	.	.
COc1ccc(N2CCN(C(=O)c3cc4c(C)nc5ccccc5c4o3)CC2)cc1	-1%	-4%	-3%	.	.
CC(=O)c1ccc(N2CCN(c3nc4ccccc4c4nc(-c5cccc(C)c5)nn34)CC2)cc1	-1%	.	.	.	9%
CCCCN(c1ccccc1)c1ncnc2c1cnn2-c1cccc(C)c1	-15%	.	.	.	.
CC(=O)O[C@H](C(=O)O[C@@H]1C[C@@H](CCC[C@H]2O[C@H](C(=O)OC(C)C)CC[C@@H]2C)O[C@@H](CC#N)C1)c1ccccc1	.	.	.	2%	7%
Nc1nc2ccccc2n1C(=O)c1ccco1	11µM*	?	2.5µM*	?	13µM*
Nc1c(-c2cccs2)cnc2c(-c3ccc(F)cc3)cnn12	0.48µM*	0.45µM*	0.35µM*	.	.
CC(C)C(=O)O/N=C1\CCS(=O)(=O)c2sccc21	3%	-9%	2%	-5%	-8%
COc1ccc(N/C=C\C(=O)c2ccc3c(c2)OCO3)cc1	0.27µM*	1.8µM*	3.5µM*	?	?
O=C(Nc1ccc(F)c(Cl)c1)N1CC=C(c2c[nH]c3ccccc23)CC1	-12%	.	.	.	.
Cc1ccc(NC(=O)CNCc2ccccc2)c(Br)c1	?	15%	23%	-2%	3%
Cc1cc(C)c2c(c1)c(C)cc1nnc(SCC(=O)c3ccc(F)cc3)n12	6%	.	.	.	.
COc1cccc(C(=O)Nc2nnc(SCC(=O)Nc3ccc(NC(C)=O)cc3)s2)c1	0.48µM*	2.8µM*	3.5µM*	.	.
COc1ccccc1NC(=O)c1ccc2c(=O)n3c(nc2c1)CCC3	-22%	21%	8%	.	.
O=C(Cn1ccn(-c2cccc(Cl)c2)c(=O)c1=O)NCCc1ccccc1	-8%	.	.	.	.

High-throughput results as filed in PubChem.
